Screens: PubChem, several laboratories
Only some compounds are listed: those with a hit (about 4.7% of all), similar ones and a draw of the others.
tim23-1 inh – inhibits growth of tim23-1 mutant yeast; AID 463212; S. cerevisiae tim23-1 growth, BacTiter-Glo luminescence, 24 h; actives 1.3% (n = 330,000); inhibition, % at 20 µM;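 active = growth inhibition of the mutant yeast at or above 50%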;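 note: temperature-sensitive mutant grown at 25 °C; plate controls were DMSO-treated mutant yeast for no effect and medium wells lacking yeast for full effect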
PfHsp90 yeast 2 – reduces growth (ATP signal) of yeast expressing P. falciparum Hsp90 | S. cerevisiae expressing PfHsp90, BacTiter-Glo ATP, 48 h; yeast lacking PDR1 and PDR3 efflux regulators | inhibition, % at 9.4 µM | actives 0.32% (n = 310,000);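 active = every replicate shows inhibition above about 80%, whatever the replicate mean, limit read from the data; inconclusive = mean inhibition reaches the set limit but some replicate falls short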;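 note: 0% = DMSO neutral controls and 100% = 20 µM radicicol positive controls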
tim10-1 inh – inhibits growth of tim10-1 mutant yeast. S. cerevisiae tim10-1 ts strain growth, BacTiter-Glo, 24 h. inhibition, % at 20 µM. actives 2.2% (n = 330,000);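 active = inhibition of at least 40%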;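 note: mutant grown at 25 °C; 0% = DMSO wells with yeast and 100% = wells holding no yeast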
TIM10 inh – TIM10 yeast growth inhibition; S. cerevisiae TIM10 strain growth, BacTiter-Glo luminescence, 24 h; inhibition, % at 10 µM; actives 1.4% (n = 330,000); AID 463195;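 active = inhibition of 40% or more at the single tested concentration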;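 note: wild-type TIM10 isogenic control strain grown at permissive 25 °C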
SKKanGAS inh – SKKanGAS growth inhibition. S. pyogenes SKKanGAS, kanamycin growth, BacTiter-Glo, 6 h. inhibition, % at 7.5 µM. actives 1.3% (n = 300,000). AID 1662;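 active = mean replicate score, as percent of positive control median, at least 50; inconclusive = mean below 50 but one replicate at or above 50; inactive = mean and every replicate below 50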;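 note: strain carries kanamycin resistance gene driven by streptokinase promoter and grows in 40 µg/ml kanamycin; loss of luminescence reflects streptokinase promoter inhibition or plain growth inhibition; 0% = median of DMSO wells and 100% = positive control at its reference dose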
Calb FLC – C. albicans growth modulation with fluconazole | C. albicans CaCi-2 (fluconazole-resistant clinical isolate) + fluconazole, Alamar Blue growth, 48 h | growth inhibition, % (concentration not given with the values) | actives 0.57% (n = 300,000) | AID 1979;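 active = growth inhibition above about 58% in most replicates, limit read from the data, passing the limit was not always enough; inconclusive = exactly half the replicates above a set limit; inactive = most replicates below a set limit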;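 note: all wells also contain fluconazole at 8 µg/ml as a sub-toxic cotreatment; 0% = median of DMSO wells and 100% = median of geldanamycin control wells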
* = called active by the depositor; ? = inconclusive; / = no result shown.

SMILES	tim23-1 inh	PfHsp90 yeast 2	tim10-1 inh	TIM10 inh	SKKanGAS inh	Calb FLC
COc1ccc(NC(=O)C(OC(=O)c2cnc(C)cn2)c2ccccc2)cc1Cl (stereo unspecified)	29	-12	14	8	51*	/
COc1cccc(/C=N/NC(=O)c2cc(-c3cccn3C)n[nH]2)c1O	6	-20	-19	-8	0	103*
O=C1CCCN1CCCN=c1c([N+](=O)[O-])nn(-c2ccc(Cl)cc2)n1O	/	-122	/	/	12	85*
Clc1ccc(Nc2ncnc3c2cnn3-c2ccccc2)cc1	1	-14	-19	-16	81*	0
CC(C)(C)c1ccc(Cn2ccc(-c3ccc4c(c3)OCO4)n2)cc1	22	0	38	31	53*	-27
Nc1c(C(=O)Nc2ccc3c(c2)OCCO3)nnn1Cc1cccc(Cl)c1	23	/	17	11	22	1
NS(=O)(=O)c1ccc(CCNC(=O)c2cc([N+](=O)[O-])ccc2N2CCCCC2)cc1	8	14	7	-3	3	-9
CC(C)N(CCCNC(=O)Cn1c(=O)c2cccn2c2ccccc21)Cc1ccccc1	10	-9	8	-3	12	-27
COc1ccc(C)cc1N(C(=O)c1ccco1)C(C(=O)NC1CCCC1)c1cc(OC)c(OC)c(OC)c1 (stereo unspecified)	9	12	22	-4	0	10
O=[N+]([O-])c1cc(/C=N/O)ccc1Sc1ccccc1	-11	-63	-15	-60	-2	-6
O=C(O)[C@H](Cc1ccccc1)NC(=O)N1CCN(c2cccc(C(F)(F)F)c2)CC1	8	7	6	2	-4	22
Cc1cc(N/N=C2\CC(C)CC(C)(C)C2)nc2ccccc12 (stereo unspecified)	39	-5	21	5	15	87*
O=C(COC(=O)/C=C/c1ccccc1[N+](=O)[O-])NNC(=O)c1ccc(F)cc1	13	-13	1	-10	/	/
C/C(=N\NC(=O)c1ccco1)c1cc2ccccc2o1	17	-31	-4	14	-4	12
O=C(c1ccc(N2CCN(S(=O)(=O)c3ccccc3)CC2)c([N+](=O)[O-])c1)N1CCOCC1	12	-23	9	4	12	2
O=C(CN1C(=O)S/C(=C\c2ccccn2)C1=O)Nc1ccccc1	17	3	6	-2	/	109*
CCOC(=O)c1cnn(-c2nc(-c3ccccc3F)cs2)c1C(F)(F)F	16	/	6	-1	52*	-2
Cn1nnnc1SCC1=C(C(=O)O)N2C(=O)C(NC(=O)Cn3nc(C(F)F)cc3C3CC3)C2SC1 (stereo unspecified)	10	-6	15	5	104*	?
CSc1nc(N)nc2c1ncn2C1OC(CO)CC1O (stereo unspecified)	/	-24	/	/	/	/
CC(C)c1noc2ncc(C(=O)c3cc(Cl)cc(Cl)c3O)cc12	32	17	8	9	29	99*
CC(C)COc1ccc(-c2nn(-c3ccccc3)cc2C(=O)Nc2nccs2)cc1	-7	-8	32	6	96*	21
Cc1ccc(/C=C/S(=O)(=O)NCCC(=O)NCc2ccc(F)cc2)cc1	-15	-5	-21	-18	/	/
CS(=O)(=O)c1ccc(Sc2nc3ccccc3[nH]2)c([N+](=O)[O-])c1	10	17	10	1	-3	6
O=C1c2ccccc2NC(c2cccc(O)c2)N1NS(=O)(=O)c1ccccc1 (stereo unspecified)	14	-30	11	-6	1	?
CN(C)S(=O)(=O)c1cccc(COc2ccccc2C(=O)Nc2ccccc2)c1	37	3	30	7	-7	-2
SMILES	tim23-1 inh	PfHsp90 yeast 2	tim10-1 inh	TIM10 inh	SKKanGAS inh	Calb FLC
COc1ccc2c(c1)C=C(C(=O)NCc1ccc(Cl)cc1)CO2	35	98*	27	-15	7	8
O=C(c1ccc2c(=O)n3c(nc2c1)CCC3)N1CCN(S(=O)(=O)c2ccccc2Br)CC1	/	1	/	/	/	/
Cc1sc2cc3c(c(C(=O)c4ccccc4)[n+]2c1C)-c1cccc2cccc-3c12	/	/	/	/	55*	57
CC(OC(=O)c1nc(Cl)ccc1Cl)C(=O)Nc1ccc2c(c1)OCCO2 (stereo unspecified)	32	-32	21	1	8	3
C=C(C)COc1ccc(-c2[nH]ncc2-c2ccccc2)c(O)c1	22	55	33	21	18	1
COc1cccc(/C=C/C(=O)OCC(=O)Nc2nnc(-c3ccccc3)o2)c1	2	/	10	-7	63*	0
CC(Oc1ccc2cc(-c3ccccc3)c(=O)oc2c1)C(=O)NCC1CCC(C(=O)O)CC1 (stereo unspecified)	-6	-5	-1	0	15	-2
COc1cccc(-c2nc(NC3CCCC3)c3ccccc3n2)c1O	49	117*	36	-13	55*	24
COc1ccc(/C=c2\s/c(=C/C(=O)c3ccc(C)cc3)[nH]c2=O)cc1OC	22	-36	17	4	62*	30
O=C(Cc1ccc(S(=O)(=O)N2CCCC2)s1)Nc1nc2c(s1)CCCC2	0	/	3	11	62*	-15
CCCC(=O)NC(c1ccc(OC)c(OC)c1)c1c(O)ccc2ccccc12 (stereo unspecified)	17	2	15	2	-11	9
CCCCC(=O)NC(c1ccc(N(CC)CC)cc1)c1ccc2cccnc2c1O (stereo unspecified)	44	72	-5	-71	44	121*
COc1ccc(/C=C2/Sc3ccc(C(=O)N4CCc5ccccc5C4)cc3NC2=O)cc1	14	-36	29	25	102*	7
CN(C)/C=C1\SC(=S)N(c2ccc(Br)cc2)C1=O	14	-6	12	-7	54*	0
CCN(c1ccccc1)S(=O)(=O)c1ccc(Cl)c(NC(=O)CN(C)C2CCN(C)CC2)c1	-175	31	-136	-181	-4	78*
COc1ccccc1NC(=S)N(Cc1cccnc1)Cc1ccccc1Cl	7	7	24	31	6	-2
Cc1ccc(C2=NC(C)(C)N=C2SCC(=O)Nc2ccc(Cl)cc2)cc1	20	134*	39	23	3	16
CSc1ccccc1NC(=O)CN(C)C(=O)C1CC(=O)N(C(C)c2ccccc2)C1 (stereo unspecified)	-3	0	2	-5	/	/
CCC(C(=O)NCC1CCCO1)n1nc(C)c2sc3ccccc3c2c1=O (stereo unspecified)	17	42	12	13	?	-7
O=C(NCC1CCCO1)c1cccc(S(=O)(=O)N2CCCCC2)c1 (stereo unspecified)	-7	-10	-21	-8	/	/
